Growth data for nine compounds are collected here from PubChem BioAssay (NCI).

Some test systems named below: DU-145 prostate; MALME-3M melanoma; MDA-MB-231 breast; RXF 393 renal; SF-268 CNS; SF-295 CNS; SF-539 CNS; UACC-257 melanoma; M14 melanoma; HCT-15 colon; HT29 colon; SNB-75 CNS; SNB-19 CNS; U251 CNS; PC-3 prostate; UACC-62 melanoma; LOX IMVI melanoma; SK-MEL-28 melanoma; K-562 leukemia; SK-MEL-5 melanoma.
What all share (assay): NCI-60 one-dose screen, 48 h (100 = growth as untreated, 0 = no growth, -100 = all killed)
Common to all, as to details: 10 µM unless noted

This is part of a sample that, as a whole, favours compounds with a hit. Of some 83,000 tested, about 20% had one in any assay.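 How to read the values: 0–100, growth inhibition (40 = 60% inhibited); 0, no net growth; -100 to 0, cell death (-40 = 40% of starting cells died; -100 = all dead).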 Unmarked numbers belong to inactive results. The source made the active and inactive calls. Rule for the calls: active = growth percent below 10; inactive = the rest.

Turning to `CCN(CC)c1ccc2c(c1)Oc1nc(N)c(C#N)c(N)c1C2Sc1ccc(SC)cc1` (centres undefined), the growth with DU-145 prostate is -48% (active); in the test on MALME-3M melanoma, -15.9% (active); in the test on MDA-MB-231 breast, -39.3% (active); with RXF 393 renal it was -67.6% (active); in the test with SF-268 CNS it was 4.56% (active); in the test on SF-295 CNS, -54.2% (active). The growth in the test on SF-539 CNS is -71.8% (active); in the test with UACC-257 melanoma it was 55.6%; in the test with M14 melanoma, -42.3% (active); in the test with HCT-15 colon it was -14.3% (active); in the test with HT29 colon it was -76.6% (active); in the test with SNB-75 CNS, -54.9% (active). For the same compound, the growth was -64.1% (active) with SNB-19 CNS; -92% (active) in the test on U251 CNS; -28.5% (active) in the test on PC-3 prostate; -14.4% (active) in the test on UACC-62 melanoma; -96.9% (active) with LOX IMVI melanoma; -9.16% (active) with SK-MEL-28 melanoma.

Turning to `COc1nc2c(c(=O)n1C)CN(Cc1ccccc1)C=N2`, the growth in the test on DU-145 prostate is 114%; with K-562 leukemia, 93.2%; with MDA-MB-231 breast it was 119%; in the test on RXF 393 renal, 109%; with SF-268 CNS, 106%; in the test with SF-295 CNS, 109%. In addition, the growth with SF-539 CNS was 116%; with UACC-257 melanoma, 94.9%; in the test on M14 melanoma it was 101%; in the test on HCT-15 colon, 105%; in the test with HT29 colon, 109%; with SNB-75 CNS it was 78%. Moreover, the growth in the test with SNB-19 CNS was 91.1%; in the test with U251 CNS, 115%; in the test on SK-MEL-5 melanoma, 111%; in the test on UACC-62 melanoma, 116%; with LOX IMVI melanoma it was 98.1%; in the test on SK-MEL-28 melanoma it was 108%.

`CC[C@@H]1O[C@H](O[C@@H](c2cnc[nH]2)[C@H](NC(=O)c2nc([C@H](CC(N)=O)NC[C@@H](N)C(N)=O)nc(N)c2C)C(=O)N[C@H](C)[C@H](O)[C@H](C)C(=O)N[C@@H](C(=O)NCCc2nc(-c3nc(C(=O)NCCCCN=C(N)N)cs3)cs2)[C@@H](C)O)[C@H](O[C@@H]2O[C@H](CO)[C@H](O)[C@H](OC(N)=O)[C@@H]2O)[C@H](C)[C@@H]1C`: the growth was 49.4% with DU-145 prostate; 82% in the test with K-562 leukemia; 45% with MALME-3M melanoma; 88.7% in the test on MDA-MB-231 breast; 23.1% in the test with SF-268 CNS; 70.9% in the test with UACC-257 melanoma. Further, the growth in the test on M14 melanoma was 39.2%; with HCT-15 colon, 45.1%; in the test on HT29 colon, 53.9%; with U251 CNS, 35.3%; in the test with PC-3 prostate, 71.2%; in the test on UACC-62 melanoma it was 37.5%. Moreover, the growth with SK-MEL-28 melanoma was 87.6%.

With `COc1ccc2cc(-c3nn(-c4ccc(C(=O)O)cc4)cc3CO)ccc2c1`, the growth is 103% in the test on DU-145 prostate; 106% in the test with MALME-3M melanoma; 111% in the test on MDA-MB-231 breast; 122% in the test on RXF 393 renal; 86.3% in the test with SF-268 CNS; 99.1% with SF-295 CNS. For the same compound, the growth with SF-539 CNS is 93.1%; in the test with UACC-257 melanoma it was 103%; in the test with M14 melanoma it was 98.7%; with HCT-15 colon, 98.1%; in the test with HT29 colon it was 98.7%; in the test with SNB-75 CNS, 80.9%. In addition, the growth is 103% in the test on SNB-19 CNS; 104% in the test with U251 CNS; 98.7% in the test with PC-3 prostate; 103% in the test on UACC-62 melanoma; 101% with LOX IMVI melanoma; 112% in the test with SK-MEL-28 melanoma.

For the compound `COc1ccc(Nc2cc(C)nc(N3CCN(c4ccnc5cc(Cl)ccc45)CC3)n2)cc1`, the growth in the test on DU-145 prostate was 58%; with K-562 leukemia it was 10.1%; in the test on MDA-MB-231 breast, 17.7%; with RXF 393 renal, 51.4%; in the test with SF-268 CNS it was 52.6%; in the test on SF-295 CNS, 15.9%. Also, the growth in the test on SF-539 CNS was 54.7%; with UACC-257 melanoma, 62.6%; in the test with M14 melanoma it was 27.3%; with HCT-15 colon, 14.8%; with HT29 colon it was 9.85% (active); with SNB-75 CNS, 42.7%. Further, the growth with SNB-19 CNS was 48.1%; with U251 CNS, 37.6%; in the test with PC-3 prostate, 33%; in the test on UACC-62 melanoma, 17.7%; in the test with SK-MEL-28 melanoma, 59.9%.

In the case of `COc1cc2c(cc1OC)C(Sc1ccc(SC)cc1)c1c(nc(N)c(C#N)c1N)O2` (centres undefined), the growth is -75.8% (active) in the test with DU-145 prostate; -67% (active) in the test on MALME-3M melanoma; -67.4% (active) with MDA-MB-231 breast; -75.9% (active) in the test on RXF 393 renal; -36.6% (active) in the test with SF-268 CNS; -56.3% (active) with SF-295 CNS. For the same compound, the growth is -95.3% (active) with SF-539 CNS; -51.2% (active) with UACC-257 melanoma; -80.6% (active) in the test on M14 melanoma; -71.5% (active) in the test with HCT-15 colon; -55.2% (active) in the test with HT29 colon; -54.5% (active) in the test with SNB-75 CNS. Besides, the growth was -77.9% (active) with SNB-19 CNS; -99.3% (active) with U251 CNS; -75.8% (active) in the test on PC-3 prostate; -61.3% (active) in the test on UACC-62 melanoma; -96.3% (active) in the test on LOX IMVI melanoma; -55.5% (active) in the test with SK-MEL-28 melanoma.

On to `Cc1cc(N2CCCCC2)nc(NC2CCCC(Nc3ccnc4cc(Cl)ccc34)C2)n1` (centres undefined), for which the growth was 1.31% (active) with DU-145 prostate; -86% (active) with MALME-3M melanoma; -89.8% (active) in the test with MDA-MB-231 breast; -81.2% (active) with RXF 393 renal; -59.6% (active) with SF-268 CNS; -76.7% (active) with SF-295 CNS. Besides, the growth with SF-539 CNS was -92.8% (active); with UACC-257 melanoma, -90.9% (active); in the test with M14 melanoma, -86.5% (active); in the test with HCT-15 colon, -67.6% (active); in the test on HT29 colon it was -59.9% (active); in the test with SNB-75 CNS, -80.9% (active). The growth is -20.7% (active) with SNB-19 CNS; -97.4% (active) in the test with U251 CNS; -72.8% (active) in the test on PC-3 prostate; -86.2% (active) with UACC-62 melanoma; -84.9% (active) in the test on LOX IMVI melanoma; -84% (active) in the test with SK-MEL-28 melanoma.

For the compound `Cc1cc(N2CCN(c3ccnc4cc(Cl)ccc34)CC2)nc(N2CCOCC2)n1`, the growth in the test with DU-145 prostate is 88.1%; in the test with K-562 leukemia, 55.9%; with MDA-MB-231 breast it was 64.1%; in the test with RXF 393 renal, 80.6%; in the test on SF-268 CNS it was 87.4%; in the test with SF-295 CNS it was 81.1%. The growth with SF-539 CNS was 96.6%; in the test on UACC-257 melanoma it was 88.6%; with M14 melanoma it was 87.2%; in the test on HCT-15 colon it was 73.6%; in the test on HT29 colon it was 67.6%; with SNB-75 CNS, 88.9%. The growth in the test on SNB-19 CNS is 82.6%; in the test on U251 CNS, 93.9%; in the test on PC-3 prostate it was 51.9%; with UACC-62 melanoma it was 84.3%; with SK-MEL-28 melanoma it was 104%.

With `Cc1cc(N2CCN(c3ccnc4cc(Cl)ccc34)CC2)nc(NC2CCCCC2)n1`, the growth was 51.5% in the test with DU-145 prostate; 5.36% (active) with K-562 leukemia; -3.08% (active) in the test with MDA-MB-231 breast; 48.8% with RXF 393 renal; 47.4% in the test with SF-268 CNS; 18.9% in the test with SF-295 CNS. The growth in the test with SF-539 CNS was 43%; in the test with UACC-257 melanoma, -0.92% (active); in the test with M14 melanoma it was -45.1% (active); with HCT-15 colon, 3.54% (active); with HT29 colon, 6.72% (active); with SNB-75 CNS, 58.2%. For the same compound, the growth in the test on SNB-19 CNS was 56.6%; in the test with U251 CNS it was 30.7%; in the test on PC-3 prostate, 22.2%; with UACC-62 melanoma, -48.7% (active); in the test on SK-MEL-28 melanoma, 23.9%.
